From PubChem BioAssay
Values without a mark were called inactive. Where a call stands in place of a potency, no number is given. For some assays here: Potency and affinity values are given separately. The source made the active and inactive calls. Unless noted, the rule behind the calls is not given here.

Experiments:
[1] = antimalarial activity against Dd2 strain (AID 2302;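 active = growth inhibition above 50% at the single 2 µM test dose, taken to imply half-maximal potency below 2 µM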); conditions: P. falciparum Dd2 in RBCs, LDH growth readout, 72 h; at 2 µM; active compounds read high
[2] = human hepatoma cell viability loss – ATP luminescence, cytotoxicity control for P. falciparum antimalarial project, primary screen (AID 2303;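 active = inhibition above 50%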); conditions: HepG2 viability, 24-48 h, at 10 µM, active compounds read high
[3] = target: L-lactate dehydrogenase (Plasmodium falciparum (isolate CDC / Honduras)) (UniProt Q27743); assay: PfLDH activity inhibition – cell lysate, 3D7 strain, counter-screen for P. falciparum growth inhibition project (AID 2304); conditions: P. falciparum 3D7 crude extract, LDH APAD/NBT absorbance; at 2 µM; active compounds read high
[4] = inhibition of 3D7 malaria parasite growth – strain 3D7 (AID 2306); conditions: P. falciparum 3D7 erythrocytic growth, LDH absorbance, 72 h; at 2 µM; active compounds read high
[5] = target: Calcium-dependent protein kinase 1 (Plasmodium falciparum (isolate 3D7)) (UniProt P62344); assay: PfCDPK1 kinase inhibitors, biochemical, TCAMS library (AID 1159585; cut-off not given, nearly all actives have IC50 up to about 0.98 µM;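 note: inhibitors leave more ATP so luminescence rises with inhibition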); conditions: recombinant PfCDPK1, Kinase-Glo ATP depletion luminescence
[6] = target: Plasmodium falciparum protein kinase 6 (PK6, PF3D7_1337100) (UniProt Q8IDW1); assay: PfPK6 kinase inhibitors, biochemical, TCAMS library (AID 1159586); conditions: recombinant PfPK6, Kinase-Glo ATP depletion luminescence
[7] = target: Protein kinase 7 (PK7), Plasmodium falciparum 3D7 (PF3D7_0213400) (UniProt Q7YTF7); assay: inhibition of Plasmodium PK7 catalytic activity – biochemical, TCAMS antimalarial set, Kinase-Glo luminescence (AID 1159587); conditions: recombinant PfPK7, Kinase-Glo ATP depletion luminescence
[8] = target: Calcium-dependent protein kinase 4 (Plasmodium falciparum (isolate 3D7)) (UniProt Q8IBS5); assay: PfCDPK4 kinase inhibitors, biochemical, TCAMS library (AID 1159588; cut-off not given, nearly all actives have IC50 up to about 0.91 µM); conditions: recombinant PfCDPK4, Kinase-Glo ATP depletion luminescence
Sequence of Calcium-dependent protein kinase 4 (Plasmodium falciparum (isolate 3D7)) (Q8IBS5 whole entry, looked up): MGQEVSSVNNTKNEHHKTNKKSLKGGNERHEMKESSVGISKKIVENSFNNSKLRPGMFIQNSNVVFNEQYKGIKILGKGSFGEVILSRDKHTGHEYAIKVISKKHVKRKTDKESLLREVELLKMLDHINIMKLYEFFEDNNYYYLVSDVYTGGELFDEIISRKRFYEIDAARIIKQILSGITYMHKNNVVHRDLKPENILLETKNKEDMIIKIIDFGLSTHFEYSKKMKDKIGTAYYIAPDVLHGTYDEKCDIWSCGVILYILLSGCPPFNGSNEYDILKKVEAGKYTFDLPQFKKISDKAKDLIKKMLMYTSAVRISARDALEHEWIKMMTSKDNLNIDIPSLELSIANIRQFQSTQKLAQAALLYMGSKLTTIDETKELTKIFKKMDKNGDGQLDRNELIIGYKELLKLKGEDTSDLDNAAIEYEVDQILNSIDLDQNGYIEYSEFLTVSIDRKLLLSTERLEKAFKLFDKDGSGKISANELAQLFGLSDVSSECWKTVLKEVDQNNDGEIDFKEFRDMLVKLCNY

Sequence of Calcium-dependent protein kinase 1 (Plasmodium falciparum (isolate 3D7)) (P62344 whole entry, looked up): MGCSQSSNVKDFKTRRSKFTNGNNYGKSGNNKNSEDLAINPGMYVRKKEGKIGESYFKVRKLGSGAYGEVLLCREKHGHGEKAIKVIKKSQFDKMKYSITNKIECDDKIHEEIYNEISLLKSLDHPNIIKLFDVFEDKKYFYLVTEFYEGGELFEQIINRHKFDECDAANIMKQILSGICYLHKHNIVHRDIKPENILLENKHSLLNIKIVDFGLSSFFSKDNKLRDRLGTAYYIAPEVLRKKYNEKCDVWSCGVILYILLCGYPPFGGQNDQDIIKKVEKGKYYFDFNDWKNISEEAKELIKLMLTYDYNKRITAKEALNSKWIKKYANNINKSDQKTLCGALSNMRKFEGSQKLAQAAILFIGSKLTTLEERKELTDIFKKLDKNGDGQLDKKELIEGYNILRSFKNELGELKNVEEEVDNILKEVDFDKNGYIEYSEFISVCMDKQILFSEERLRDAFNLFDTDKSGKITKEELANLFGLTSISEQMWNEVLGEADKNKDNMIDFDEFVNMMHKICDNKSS
Sequence of Protein kinase 7 (PK7), Plasmodium falciparum 3D7 (PF3D7_0213400) (Q7YTF7 1-343): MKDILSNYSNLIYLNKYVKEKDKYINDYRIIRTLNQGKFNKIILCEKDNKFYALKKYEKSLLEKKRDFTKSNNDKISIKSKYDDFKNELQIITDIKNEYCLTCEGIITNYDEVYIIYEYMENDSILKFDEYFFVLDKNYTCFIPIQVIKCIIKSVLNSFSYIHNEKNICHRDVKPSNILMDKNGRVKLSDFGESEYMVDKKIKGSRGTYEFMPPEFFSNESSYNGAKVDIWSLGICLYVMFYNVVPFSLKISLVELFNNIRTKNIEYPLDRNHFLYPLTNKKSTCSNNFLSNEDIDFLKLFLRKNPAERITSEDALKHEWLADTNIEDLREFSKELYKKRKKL
Sequence of L-lactate dehydrogenase (Plasmodium falciparum (isolate CDC / Honduras)) (Q27743 whole entry, looked up): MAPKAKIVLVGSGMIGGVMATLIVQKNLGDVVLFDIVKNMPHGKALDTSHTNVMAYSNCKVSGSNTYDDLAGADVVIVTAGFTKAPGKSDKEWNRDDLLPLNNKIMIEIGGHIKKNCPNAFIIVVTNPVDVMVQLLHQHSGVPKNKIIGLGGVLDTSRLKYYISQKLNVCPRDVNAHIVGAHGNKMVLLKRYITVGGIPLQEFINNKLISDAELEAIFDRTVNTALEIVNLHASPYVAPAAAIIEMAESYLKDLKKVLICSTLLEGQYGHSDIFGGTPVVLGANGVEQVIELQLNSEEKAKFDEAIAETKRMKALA
Sequence of Plasmodium falciparum protein kinase 6 (PK6, PF3D7_1337100) (Q8IDW1 1-305): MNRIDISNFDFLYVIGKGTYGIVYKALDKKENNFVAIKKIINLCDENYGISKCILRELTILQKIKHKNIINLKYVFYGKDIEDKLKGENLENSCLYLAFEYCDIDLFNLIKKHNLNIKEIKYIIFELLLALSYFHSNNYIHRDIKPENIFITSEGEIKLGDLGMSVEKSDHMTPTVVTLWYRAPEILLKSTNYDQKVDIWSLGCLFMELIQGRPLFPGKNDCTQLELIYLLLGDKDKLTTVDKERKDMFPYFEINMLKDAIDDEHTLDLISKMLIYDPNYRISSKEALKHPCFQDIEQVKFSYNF

SMILES	growth inhibition [1]	inhibition [2]	inhibition [3] [%]	growth inhibition [4]	outcome [5]	outcome [6]	outcome [7]	outcome [8]
Cc1ccc(NC(=O)c2cc(Br)cc(N3CCC(N(C)C)CC3)c2)cc1F	80% (active)	23%	-3	100% (active)	inactive	inactive	inactive	inactive
Cc1nc2nc(N)nc(N)c2c(C)c1Cc1ccccc1I	-5%	63% (active)	5	96% (active)	inactive	inactive	inactive	inactive
CC(C)CNCc1ccc(-c2ccccc2CNC2CCN(Cc3ccccc3)CC2)cc1	41%	28%	-3	101% (active)	inactive	inactive	inactive	inactive
NCc1ccc(-c2ccccc2CNC2CCN(Cc3ccccc3)CC2)cc1	3%	20%	-2	94% (active)	inactive	inactive	inactive	inactive
O=C(CCc1cnc[nH]1)Nc1cccc(-c2cccc(-c3nc4ccc(C(F)(F)F)cc4[nH]3)c2)c1	99% (active)	17%	7	101% (active)	inactive	inactive	inactive	inactive
COc1ccc2nccc([C@@H](O)CN3CCC(NCc4ccc5sc(=O)[nH]c5c4)CC3)c2c1	-3%	1%	-3	98% (active)	inactive	inactive	inactive	inactive
COc1ccc(-c2csc(C(=O)NC3CCC(N4CCC(c5ccccc5C)CC4)CC3)c2)cc1 (stereo not given)	99% (active)	64% (active)	-1	101% (active)	inactive	inactive	inactive	inactive
O=C(NC1CCN(c2ccnc3cc(Cl)ccc23)C1)c1ccc(F)cc1F (stereo not given)	100% (active)	31%	2	100% (active)	inactive	inactive	inactive	inactive
Cc1cc(OCCCN2CCCCC2)ccc1NC(=O)COc1ccc(Cl)cc1C(=O)c1cc(C#N)cc(C(F)(F)F)c1	7%	23%	-5	87% (active)	inactive	inactive	inactive	inactive
O=C(Nc1ccc(-c2ccccc2)s1)N[C@H]1CCN(Cc2ccc(OCCCN3CCCCC3)cc2)C1	40%	5%	-6	102% (active)	inactive	inactive	inactive	inactive
O=C(Nc1ccon1)c1cc(-c2cccnc2)nc2ccc(Cl)cc12	76% (active)	-4%	6	98% (active)	inactive	inactive	inactive	inactive
CCCCOC(=O)c1ccc(NC(=O)Nc2ccc(Cn3ncc(N4CCCNCC4)c(Cl)c3=O)cc2)cc1	74% (active)	2%	2	92% (active)	inactive	inactive	inactive	inactive
Cc1cc(NCc2ccc(F)cc2)nc2cc(O)ccc12	85% (active)	14%	-7	98% (active)	inactive	inactive	inactive	inactive
COc1ccccc1C(=O)N1CCN(Cc2cccs2)CC1	1%	87% (active)	-1	96% (active)	inactive	inactive	inactive	inactive
CCOC(=O)c1c(CN(CC)CC)n(-c2ccccc2)c2cc(Br)c(O)cc12	46%	14%	-5	93% (active)	inactive	inactive	inactive	inactive
CCOC(=O)NCCSC(C)(C)[C@H](NC(=O)[C@H](Cc1cc2ccccc2s1)[C@H](CC)N(O)C=O)C(=O)Nc1nccs1	98% (active)	11%	1	98% (active)	inactive	inactive	inactive	inactive
O=C(Nc1ccccc1)c1ccc(-c2cc3ccncc3cc2OC2CCNCC2)s1	8%	-1%	-2	100% (active)	inactive	inactive	inactive	inactive
Nc1c2ccccc2nc2cc([N+](=O)[O-])ccc12	26%	92% (active)	-1	98% (active)	inactive	inactive	inactive	inactive
O=C(NCCCCN1CCN(CC=Cc2ccccc2)CC1)c1ccc(NC(=O)c2cc(Cl)cc(Cl)c2)cc1	63% (active)	26%	4	100% (active)	inactive	inactive	inactive	inactive
CN1CCN(CCCNCc2cccc(-c3ccc(CNCCc4ccccc4)cc3)c2)CC1	20%	36%	-9	100% (active)	inactive	inactive	inactive	inactive

SMILES	growth inhibition [1]	inhibition [2]	inhibition [3] [%]	growth inhibition [4]	outcome [5]	outcome [6]	outcome [7]	outcome [8]
CC(Oc1ccc(C(=O)c2ccc(F)cc2)cc1)C(=O)N1CCc2ccccc21 (stereo not given)	95% (active)	9%	1	95% (active)	inactive	inactive	inactive	inactive
Cc1cc(N2CC=CCC2)nc(/N=C(\N)Nc2ccc(Br)cc2)n1	41%	10%	-3	98% (active)	inactive	inactive	inactive	inactive
CC(C)CSc1cc(C(=O)Nc2cc(Cl)ccc2O)ccn1	34%	36%	-2	100% (active)	inactive	inactive	inactive	inactive
O=C(CCCCCNC(=O)c1ccc(O)c(-c2ccc(Cl)c(Cl)c2)c1)NCCN1CCOCC1	0%	-7%	-3	95% (active)	inactive	inactive	inactive	inactive
Cc1nn(-c2ccnc3cc(Cl)ccc23)c(C)c1C(=O)NCc1cc(Cl)cc(Cl)c1	53% (active)	-10%	-1	97% (active)	inactive	inactive	inactive	inactive
CS(=O)(=O)CCN(CCS(C)(=O)=O)Cc1ccc(-c2ccc3ncnc(Nc4ccc(OCc5cccc(F)c5)c(Cl)c4)c3c2)o1	27%	-2%	-3	90% (active)	inactive	inactive	inactive	inactive
Cc1c(CC(=O)NCCC2CCN(CCCCCNC(=O)/C=C/c3ccc(Cl)c(Cl)c3)CC2)sc2ccc(Cl)cc12	8%	59% (active)	0	92% (active)	inactive	inactive	inactive	inactive
NC(=O)c1cccc(C(=O)Nc2ccc(-c3cccc(-c4nc5ccc(C(F)(F)F)cc5[nH]4)c3)cc2)c1	86% (active)	74% (active)	-2	100% (active)	inactive	inactive	inactive	inactive
N#CCCN1CCN(Cc2ccc(-c3cccc(-c4nc5ccc(F)cc5[nH]4)c3)cc2)CC1	17%	16%	0	91% (active)	inactive	inactive	inactive	inactive
O=C(N1CCN(c2ccc(C(F)(F)F)cc2[N+](=O)[O-])CC1)C(Cl)(Cl)Cl	99% (active)	29%	0	101% (active)	inactive	inactive	inactive	inactive
CCN(CC)CCN(Cc1ccc(-c2ccc(Br)cc2)cc1)C(=O)Cn1c(CCc2cccc(F)c2F)nc(=O)c2ccccc21	74% (active)	37%	1	98% (active)	inactive	inactive	inactive	inactive
O=C1CN(C(=O)CCC2CCCC2)C(c2ccc(F)cc2)c2cc(F)ccc2N1 (stereo not given)	75% (active)	12%	-5	100% (active)	inactive	inactive	inactive	inactive
CNC(=O)c1[nH]c(-c2ccccc2)nc1NC(C)=O	-2%	-3%	-2	100% (active)	inactive	inactive	inactive	inactive
COc1ccc(CCN(C)CCOc2ccc(NC(=O)c3cccc4cc5ccccc5nc34)cc2)cc1OC	99% (active)	37%	-5	100% (active)	inactive	inactive	inactive	inactive
Cc1cc(=O)c(-c2ccc(Oc3ccc(Cl)cc3Cl)cc2)c(C)[nH]1	73% (active)	-1%	-2	93% (active)	inactive	inactive	inactive	inactive
CS(=O)(=O)c1cccc(-c2cnc3[nH]cc(-c4ccc(C(=O)O)cc4)c3c2)c1	100% (active)	6%	-2	99% (active)	inactive	inactive	inactive	inactive
CCc1ccc(C2CCN(CCCCNC(=O)c3ccc(NC(=O)c4ccc(Cl)cc4)cc3)CC2)c(OC)c1	80% (active)	26%	-6	101% (active)	inactive	inactive	inactive	inactive
O=C(/C=C/c1ccc(Cl)c(Cl)c1)NCCCCCN1CCC(NC(=O)Nc2ccc(Cl)c(Cl)c2)CC1	1%	23%	0	102% (active)	inactive	inactive	inactive	inactive
COc1ccccc1C1CC(c2ccc(C)cc2)=NN1C(=O)c1ccccc1 (stereo not given)	45%	37%	-5	98% (active)	inactive	inactive	inactive	inactive
CCc1cn2c3c(cc(C(=O)N[C@@H](Cc4cccc(F)c4)[C@H](O)CNC4CCCCC4)cc13)N(C)S(=O)(=O)CC2	99% (active)	5%	0	99% (active)	inactive	inactive	inactive	inactive
